# Results: PubChem BioAssay (EPA / NIEHS)
# Several values for one entry are separate records, joined by “and”; a condition that tells them apart may be missing. Equal values may be shown once. The source holds several records for some structures; these can differ, active in one and inactive in another. Activity calls are given as the source filed them. Rule for the calls: active = hit-call score of the fitted dose curve at least 0.9, where 1 is the maximum; inactive = score below 0.9.
# What was measured:
# [1] = BSK_hDFCGF_SRB: Viability Assessment in the BioMAP Diversity Plus: hDFCGF Assay (AID 2283061); conditions: primary human foreskin fibroblasts;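 note: cells exposed to compound for 24 h before the read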
# Outline: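 Cells were dosed with test chemical, cultured 24 h, fixed with 10% TCA, then stained with 0.1% SRB and read at 560 nm. The fibroblasts were human foreskin primary cells, and DMSO served as baseline.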
# [2] = read-out: TIMP metallopeptidase inhibitor 1 (TIMP1), TIMP1 (gene 7076); assay: BSK_hDFCGF_TIMP1: BioMAP Diversity Plus: hDFCGF Assay for TIMP metallopeptidase inhibitor 1 (TIMP1) Biomarker Activity (AID 2283062); conditions: primary human foreskin fibroblasts; actives raise or lower the signal
# Outline: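 Fibroblasts from human foreskin are treated with test chemical and harvested at 24 h. TIMP-1 is quantified by ELISA, and gain or loss of signal is scored against DMSO.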
# [3] = read-out: Monokine induced gamma interferon (MIG), CXCL9 (gene 4283); assay: BSK_hDFCGF_MIG: BioMAP Diversity Plus: hDFCGF Assay for Monokine induced gamma interferon (MIG) Biomarker Activity (AID 2283063); conditions: primary human foreskin fibroblasts; actives raise or lower the signal
# Outline: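 MIG signal, determined by ELISA, reflects 24 h chemical exposure of human skin primary fibroblasts. DMSO serves as negative control and baseline.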
# [4] = read-out: Matrix Metallopeptidase 1 (MMP1), MMP1 (gene 4312); assay: BSK_hDFCGF_MMP1: BioMAP Diversity Plus: hDFCGF Assay for Matrix Metallopeptidase 1 (MMP1) Biomarker Activity (AID 2283064); conditions: primary human foreskin fibroblasts; actives raise or lower the signal
# Outline: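 Human foreskin fibroblasts exposed to chemical for 24 h; MMP1 detected by ELISA, with DMSO as baseline for bidirectional fitting.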
# [5] = read-out: Vascular cell adhesion molecule 1 (VCAM1), VCAM1 (gene 7412); assay: BSK_hDFCGF_VCAM1: BioMAP Diversity Plus: hDFCGF Assay for Vascular cell adhesion molecule 1 (VCAM1) Biomarker Activity (AID 2283065); conditions: primary human foreskin fibroblasts; actives raise or lower the signal;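 for AC50: VCAM-1 protein level quantified by ELISA after 24 h chemical exposure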
# Outline: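 Cells are dosed, cultured for 24 h, then VCAM-1 is quantified by ELISA; signal increases and decreases are both fitted relative to DMSO.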
# [6] = read-out: Plasminogen activator inhibitor-1 (PAI1), SERPINE1 (gene 5054); assay: BSK_hDFCGF_PAI1: BioMAP Diversity Plus: hDFCGF Assay for Plasminogen activator inhibitor-1 (PAI1) Biomarker Activity (AID 2283066); conditions: primary human foreskin fibroblasts; actives raise or lower the signal
# Outline: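 PAI-1 levels in human dermal foreskin fibroblasts were quantified by ELISA 24 h after dosing, with gain or loss analysed against DMSO. Overt cytotoxicity was checked by sulforhodamine B total-protein staining in parallel cultures.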
# [7] = read-out: Intercellular Adhesion Molecule 1 (ICAM1), ICAM1 (gene 3383); assay: BSK_KF3CT_ICAM1: BioMAP Diversity Plus: KF3CT Assay for Intercellular Adhesion Molecule 1 (ICAM1) Biomarker Activity (AID 2283067); conditions: primary human keratinocytes with fibroblasts; actives raise or lower the signal
# Outline: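 Dose the keratinocyte/fibroblast co-culture, wait 24 h, measure ICAM-1 by ELISA, then fit increases or decreases against DMSO. Cytotoxicity is checked in parallel cultures by SRB total-protein staining.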
# [8] = read-out: Interferon-gamma inducible Protein 10 (IP10), CXCL10 (gene 3627); assay: BSK_KF3CT_IP10: BioMAP Diversity Plus: KF3CT Assay for Interferon-gamma inducible Protein 10 (IP10) Biomarker Activity (AID 2283068); conditions: primary human keratinocytes with fibroblasts; actives raise or lower the signal
# Outline: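 Human keratinocyte plus foreskin fibroblast primary co-culture exposed to test chemical for 24 h; IP-10 measured by ELISA. Concentration-response fitted bidirectionally against DMSO control as baseline.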
# [9] = read-out: Interleukin-1 alpha (IL1a), IL1A (gene 3552); assay: BSK_KF3CT_IL1a: BioMAP Diversity Plus: KF3CT Assay for Interleukin-1 alpha (IL1a) Biomarker Activity (AID 2283070); conditions: primary human keratinocytes with fibroblasts; actives raise or lower the signal
# Outline: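 Readout is IL-1a level by ELISA, compared bidirectionally with DMSO as baseline. Cells: human keratinocytes co-cultured with foreskin fibroblasts, harvested 24 h post-dose.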
# [10] = read-out: C-C motif chemokine 2 (Homo sapiens) (UniProt P13500); assay: BSK_KF3CT_MCP1: BioMAP Diversity Plus: KF3CT Assay for Monocyte Chemoattractant Protein 1 (MCP1/CCL2) Biomarker Activity (AID 2283073); conditions: primary human keratinocytes with fibroblasts; actives raise or lower the signal
# Outline: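 Keratinocytes and foreskin fibroblasts were co-cultured, dosed with chemical, and sampled 24 h later. MCP-1 was quantified by ELISA, and the endpoint was analyzed with bidirectional fitting using DMSO as negative control.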
# [11] = read-out: Matrix Metallopeptidase 9 (MMP9), MMP9 (gene 4318); assay: BSK_KF3CT_MMP9: BioMAP Diversity Plus: KF3CT Assay for Matrix Metallopeptidase 9 (MMP9) Biomarker Activity (AID 2283074); conditions: primary human keratinocytes with fibroblasts; actives raise or lower the signal;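 for AC50: MMP9 protein level quantified by ELISA in the co-culture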
# Outline: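 Values come from bidirectional fitting relative to DMSO of MMP-9 levels, which were measured by ELISA. Measurements were taken 24 h after chemical dosing of a keratinocyte and foreskin fibroblast co-culture.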
# [12] = read-out: urokinase plasminogen activator (uPA), PLAU (gene 5328); assay: BSK_KF3CT_uPA: BioMAP Diversity Plus: KF3CT Assay for urokinase plasminogen activator (uPA) Biomarker Activity (AID 2283075); conditions: primary human keratinocytes with fibroblasts; actives raise or lower the signal
# Outline: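 Values derive from bidirectional fitting against DMSO controls. Keratinocyte/foreskin fibroblast co-cultures received chemical; 24 h later uPA was detected by ELISA, with SRB total-protein staining in parallel wells for overt cytotoxicity.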
# CD40, CD40 (gene 958) = assay: BSK_LPS_CD40: BioMAP Diversity Plus: LPS Assay for CD40 Biomarker Activity (AID 2283076); conditions: primary human HUVEC with PBMC; actives raise or lower the signal
# Outline: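 CD40 signal, measured by ELISA, is fitted in both directions relative to DMSO vehicle. The system is an LPS-driven human vascular primary co-culture of endothelial cells and PBMC, sampled 24 h after compound addition.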
# [13] = read-out: E-selectin (Homo sapiens) (UniProt P16581); assay: BSK_LPS_Eselectin: BioMAP Diversity Plus: LPS Assay for Eselectin Biomarker Activity (AID 2283077); conditions: primary human HUVEC with PBMC; actives raise or lower the signal
# Outline: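 Signal of E-selectin, detected by ELISA, served as the endpoint; cells were umbilical vein endothelium with PBMC, read 24 h after treatment. DMSO defined baseline, and both increases and decreases were fitted.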
# [14] = read-out: Interleukin-8 (IL8), CXCL8 (gene 3576); assay: BSK_LPS_IL8: BioMAP Diversity Plus: LPS Assay for Interleukin-8 (IL8) Biomarker Activity (AID 2283078); conditions: primary human HUVEC with PBMC; actives raise or lower the signal
# Outline: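 Endothelial cells and PBMC from human donors are co-cultured, treated with chemicals and LPS, then assayed for IL-8 by ELISA after 24 h. Parallel SRB staining (0.1% SRB after 10% TCA fixation, 560 nm) flags cytotoxicity.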
# [15] = BSK_LPS_SRB: Viability Assessment in the BioMAP Diversity Plus: LPS Assay (AID 2283079); conditions: primary human HUVEC with PBMC;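 note: total protein by sulforhodamine B absorbance as a cytotoxicity measure; measured one day after compound addition; fitted in both directions against DMSO so loss or gain of signal counts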
# Outline: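 Overt cytotoxicity was gauged by sulforhodamine B total-protein staining in a primary human vascular endothelial and mononuclear cell co-culture 24 h post-dosing. Activity was fitted in both directions relative to DMSO.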
# [16] = read-out: Interleukin-1 alpha (IL1a), IL1A (gene 3552); assay: BSK_LPS_IL1a: BioMAP Diversity Plus: LPS Assay for Interleukin-1 alpha (IL1a) Biomarker Activity (AID 2283080); conditions: primary human HUVEC with PBMC; actives raise or lower the signal
# Outline: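 Measured: IL-1 alpha via ELISA at 24 h in LPS-activated human umbilical vein endothelium–PBMC co-culture. Baseline: DMSO, bidirectional fitting.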
# [17] = BSK_KF3CT_SRB: Viability Assessment in the BioMAP Diversity Plus: KF3CT Assay (AID 2283069); conditions: primary human keratinocytes with fibroblasts;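 note: fitted for both signal gain and loss against DMSO baseline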
# Outline: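 Overt cytotoxicity is assessed as total protein by sulforhodamine B staining in parallel human skin co-cultures at 24 h after dosing. DMSO serves as negative control and baseline.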
# [18] = read-out: TIMP metallopeptidase inhibitor 2 (TIMP2), TIMP2 (gene 7077); assay: BSK_KF3CT_TIMP2: BioMAP Diversity Plus: KF3CT Assay for TIMP metallopeptidase inhibitor 2 (TIMP2) Biomarker Activity (AID 2283071); conditions: primary human keratinocytes with fibroblasts; actives raise or lower the signal
# Outline: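 TIMP-2 measured by ELISA at 24 h in human keratinocyte/fibroblast primary co-cultures exposed to chemicals. Both increases and decreases were fitted against DMSO. Parallel cultures were stained with SRB for total protein as an overt-cytotoxicity check.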
# [19] = read-out: Transforming growth factor beta 1 (TGFb1), TGFB1 (gene 7040); assay: BSK_KF3CT_TGFb1: BioMAP Diversity Plus: KF3CT Assay for Transforming growth factor beta 1 (TGFb1) Biomarker Activity (AID 2283072); conditions: primary human keratinocytes with fibroblasts; actives raise or lower the signal
# Outline: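 ELISA quantifies TGF-b1 at 24 h post-dose in a primary human skin co-culture of keratinocytes and fibroblasts, with gain or loss judged against DMSO. Parallel SRB total-protein staining flags overt cytotoxicity.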
# E-selectin (Homo sapiens), sequence (P16581 whole entry, looked up): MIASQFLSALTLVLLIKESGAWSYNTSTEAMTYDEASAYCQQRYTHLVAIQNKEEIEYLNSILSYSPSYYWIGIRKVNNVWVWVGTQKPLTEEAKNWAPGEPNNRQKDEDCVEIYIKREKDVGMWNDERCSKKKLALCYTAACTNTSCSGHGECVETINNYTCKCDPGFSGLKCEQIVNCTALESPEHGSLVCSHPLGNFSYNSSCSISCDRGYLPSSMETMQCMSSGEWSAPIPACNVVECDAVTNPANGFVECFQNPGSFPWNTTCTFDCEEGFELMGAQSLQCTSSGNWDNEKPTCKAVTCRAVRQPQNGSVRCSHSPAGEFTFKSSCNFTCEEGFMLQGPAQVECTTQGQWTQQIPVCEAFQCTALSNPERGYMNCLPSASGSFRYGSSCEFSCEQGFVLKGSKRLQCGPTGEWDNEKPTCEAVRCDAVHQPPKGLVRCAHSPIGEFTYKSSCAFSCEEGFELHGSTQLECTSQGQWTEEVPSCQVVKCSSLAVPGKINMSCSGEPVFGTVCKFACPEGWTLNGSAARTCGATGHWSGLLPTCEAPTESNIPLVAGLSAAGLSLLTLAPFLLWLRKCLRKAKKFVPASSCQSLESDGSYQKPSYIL
smiles,measurement,setting,value
O=S(=O)(O)C(F)(F)C(F)(F)C(F)(F)C(F)(F)C(F)(F)C(F)(F)C(F)(F)C(F)(F)C(F)(F)C(F)(F)F,AC50,[1],8.49 µM (active) and 8.79 µM (active)
same,AC50,[2],11.5 µM (active)
same,outcome,[2],inactive
same,outcome,[3],inactive
same,outcome,[4],inactive
same,AC50,[5],201 nM (active)
same,outcome,[5],inactive
same,outcome,[6],inactive
same,AC50,[7],6.49 µM (active) and 3.75 µM (active)
same,outcome,[8],inactive
same,outcome,[9],inactive
same,outcome,[10],inactive
same,AC50,[11],11.9 µM (active) and 5.3 µM (active)
same,outcome,[12],inactive
same,AC50,"CD40, CD40 (gene 958)",13.3 µM (active) and 16.5 µM (active)
same,AC50,[13],24.7 µM (active) and 768 nM (active)
same,AC50,[14],23.4 µM (active) and 20.3 µM (active)
same,outcome,[15],inactive
OCCN1CN(CCO)CN(CCO)C1,outcome,[1],inactive
same,outcome,[2],inactive
same,AC50,[3],20 µM (active)
same,outcome,[4],inactive
same,AC50,[5],15500 nM (active)
same,outcome,[6],inactive
same,AC50,[7],20 µM (active)
same,AC50,[9],5.9 µM (active)
same,outcome,[10],inactive
same,outcome,[11],inactive
same,outcome,[12],inactive
same,AC50,"CD40, CD40 (gene 958)",36 µM (active)
same,AC50,[13],29.9 µM (active)
same,AC50,[14],28.2 µM (active)
same,outcome,[15],inactive
same,AC50,[16],31.4 µM (active)
CCCCCCCCCCCC,AC50,[1],8.02 µM (active) and 11.1 µM (active)
same,AC50,[2],7.88 µM (active) and 9.41 µM (active)
same,AC50,[3],11.6 µM (active) and 10.2 µM (active)
same,AC50,[4],5.36 µM (active) and 7.16 µM (active)
same,AC50,[5],8.36 µM (active) and 7.77 µM (active)
same,AC50,[6],11.2 µM (active) and 10.6 µM (active)
same,AC50,[7],15.2 µM (active) and 15.8 µM (active)
same,outcome,[17],inactive
same,AC50,[9],11.4 µM (active) and 12.2 µM (active)
same,AC50,[18],7.91 µM (active) and 9.05 µM (active)
same,AC50,[10],6.76 µM (active) and 8.48 µM (active)
same,AC50,[11],6.78 µM (active) and 7.3 µM (active)
same,AC50,[12],11.1 µM (active)
same,AC50,"CD40, CD40 (gene 958)",20 µM (active)
same,outcome,"CD40, CD40 (gene 958)",inactive
same,AC50,[13],30.5 µM (active) and 32.7 µM (active)
same,AC50,[14],33.1 µM (active) and 30.7 µM (active)
same,outcome,[15],inactive
CS(=O)(=O)c1ccc([C@@H](CC2CCCC2)C(=O)Nc2cnccn2)cc1Cl,outcome,[1],inactive
same,outcome,[2],inactive
same,outcome,[3],inactive
same,outcome,[4],inactive
same,outcome,[5],inactive
same,AC50,[6],20 µM (active)
same,outcome,[7],inactive
same,outcome,[9],inactive
same,outcome,[10],inactive
same,outcome,[11],inactive
same,outcome,[12],inactive
same,outcome,"CD40, CD40 (gene 958)",inactive
same,outcome,[13],inactive
same,outcome,[14],inactive
same,outcome,[15],inactive
same,outcome,[16],inactive
O=C(O)CCC(F)(F)C(F)(F)C(F)(F)C(F)(F)C(F)(F)F,outcome,[1],inactive
same,outcome,[2],inactive
same,AC50,[4],13.8 µM (active)
same,outcome,[4],inactive
same,outcome,[5],inactive
same,outcome,[6],inactive
same,outcome,[7],inactive
same,outcome,[9],inactive
same,outcome,[10],inactive
same,outcome,[11],inactive
same,outcome,[12],inactive
same,outcome,"CD40, CD40 (gene 958)",inactive
same,outcome,[13],inactive
same,AC50,[14],5.95 µM (active)
same,outcome,[14],inactive
same,outcome,[15],inactive
same,outcome,[16],inactive
Oc1cc2ccccc2cc1O,outcome,[1],inactive
same,outcome,[2],inactive
same,outcome,[3],inactive
same,outcome,[4],inactive
same,outcome,[5],inactive
same,outcome,[6],inactive
same,outcome,[7],inactive
same,outcome,[9],inactive
same,outcome,[19],inactive
same,outcome,[10],inactive
same,outcome,[11],inactive
same,outcome,[12],inactive
same,outcome,"CD40, CD40 (gene 958)",inactive
same,outcome,[13],inactive
same,outcome,[14],inactive
same,outcome,[15],inactive
same,outcome,[16],inactive
